Test systems include HCT-15 colon; HT29 colon; SNB-75 CNS; SNB-19 CNS; U251 CNS; PC-3 prostate; SK-MEL-5 melanoma; UACC-62 melanoma; LOX IMVI melanoma; SK-MEL-28 melanoma; EKVX NSCLC; SN12C renal; UO-31 renal; TK-10 renal; ACHN renal; CAKI-1 renal; A498 renal; CCRF-CEM leukemia; MOLT-4 leukemia.
Holding throughout (experiment): NCI-60 one-dose screen, 48 h (100 = growth as untreated, 0 = no growth, -100 = all killed)
What all share (settings): 10 µM unless noted

Compounds without any hit were thinned out: in the full panel of roughly 83,000, 20% have a hit.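 The endpoint reported here, percent growth, reads 100 for growth as untreated, 0 for no net growth and -100 for all cells dead.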 A number with no mark means an inactive call. Active and inactive are the calls of the source. How the source made its calls: active means growth percent below 10; inactive means the rest.

Turning to `Cc1ccc(N)cc1CN1C(=O)c2ccccc2C1=O`, the growth was 101% in the experiment on HCT-15 colon; 85.5% in the experiment with HT29 colon; 87% with SNB-75 CNS; 102% with SNB-19 CNS; 102% in the experiment with U251 CNS; 90.1% in the experiment on PC-3 prostate. Further, the growth in the experiment with SK-MEL-5 melanoma is 103%; in the experiment on UACC-62 melanoma, 103%; in the experiment with LOX IMVI melanoma, 101%; in the experiment on SK-MEL-28 melanoma, 110%; in the experiment with EKVX NSCLC, 105%; in the experiment on SN12C renal it was 103%. Besides, the growth in the experiment on UO-31 renal was 70.1%; in the experiment on TK-10 renal, 88.3%; in the experiment with ACHN renal it was 106%; in the experiment with CAKI-1 renal, 105%; with A498 renal, 96.5%; with CCRF-CEM leukemia, 92.4%. Also, the growth in the experiment with MOLT-4 leukemia was 94.9%.
As to `N#Cc1ccc(-n2nnc3ccccc32)cc1C#N`, the growth in the experiment with HCT-15 colon was 99.8%; with HT29 colon it was 108%; in the experiment on SNB-75 CNS it was 121%; in the experiment on SNB-19 CNS, 112%; in the experiment on U251 CNS it was 91.3%; in the experiment with PC-3 prostate it was 101%. Also, the growth in the experiment with SK-MEL-5 melanoma was 97.6%; in the experiment on UACC-62 melanoma, 94.5%; with LOX IMVI melanoma, 99.4%; in the experiment with SK-MEL-28 melanoma, 104%; in the experiment with EKVX NSCLC it was 79.2%; in the experiment with SN12C renal it was 101%. The growth in the experiment with UO-31 renal was 88.5%; with TK-10 renal it was 134%; in the experiment with ACHN renal, 103%; in the experiment with CAKI-1 renal, 85.4%; with A498 renal, 72.8%; in the experiment on CCRF-CEM leukemia, 93.1%. Moreover, the growth with MOLT-4 leukemia is 93.3%.
Turning to `COc1c(OCCCN2CCOCC2)ccc2c3n(c(=NC(=O)c4cnc(N)nc4)nc12)CCN3`, the growth with HCT-15 colon was 14.9%; in the experiment with HT29 colon, 3.56% (active); in the experiment on SNB-75 CNS, -19.2% (active); in the experiment on SNB-19 CNS, 10.8%; in the experiment on U251 CNS, 10.1%; in the experiment with PC-3 prostate it was 12%. Besides, the growth is -48.7% (active) with SK-MEL-5 melanoma; -48.9% (active) in the experiment with UACC-62 melanoma; -41.9% (active) with LOX IMVI melanoma; -7.18% (active) in the experiment on SK-MEL-28 melanoma; 13.2% in the experiment on EKVX NSCLC; 16.3% with SN12C renal. Besides, the growth in the experiment with UO-31 renal was -13.8% (active); with TK-10 renal it was -21% (active); in the experiment on ACHN renal, 8.09% (active); in the experiment on CAKI-1 renal, 0.422% (active); in the experiment on A498 renal, -60.7% (active); in the experiment on CCRF-CEM leukemia it was 17.7%. The growth in the experiment on MOLT-4 leukemia was 6.38% (active).
Regarding `Cn1ccnc1C(=O)/C=C/c1ccc(CC(=O)Nc2ccc(C(F)(F)F)cc2)cc1`, the growth was -18.7% (active) in the experiment on HCT-15 colon; -2.78% (active) with HT29 colon; 0.358% (active) in the experiment on SNB-75 CNS; 4.97% (active) in the experiment on SNB-19 CNS; -20% (active) in the experiment with U251 CNS; 13.8% in the experiment on PC-3 prostate. Moreover, the growth in the experiment on SK-MEL-5 melanoma is 56.9%; in the experiment on UACC-62 melanoma, 27.9%; in the experiment with LOX IMVI melanoma, -49.4% (active); with SK-MEL-28 melanoma it was 77.8%; in the experiment on EKVX NSCLC, 14.9%; in the experiment on SN12C renal it was 10% (active). The growth was 22.1% in the experiment with UO-31 renal; 32.6% in the experiment with TK-10 renal; 27.9% in the experiment on ACHN renal; 33.5% in the experiment on CAKI-1 renal; 64.5% in the experiment with A498 renal; 8.58% (active) in the experiment on CCRF-CEM leukemia. Besides, in the experiment on MOLT-4 leukemia, the growth was -7.88% (active).
Consider `C#Cc1cccc(Nc2ncnc3cc(OCCOC)c(OCCOC)cc23)c1`, for which the growth in the experiment on HCT-15 colon was 39.3%; in the experiment on HT29 colon, 53.2%; with SNB-75 CNS, 71.6%; in the experiment with SNB-19 CNS, 79.8%; with U251 CNS, 68.8%; with PC-3 prostate, 73.4%. The growth in the experiment on SK-MEL-5 melanoma is 77.1%; in the experiment with UACC-62 melanoma it was 50.9%; in the experiment on LOX IMVI melanoma it was 47.2%; in the experiment on SK-MEL-28 melanoma, 86.8%; in the experiment with EKVX NSCLC, 39.6%; in the experiment with SN12C renal, 50.5%. Further, the growth with UO-31 renal is 17.3%; in the experiment with TK-10 renal it was -6.62% (active); in the experiment with ACHN renal, 11.3%; with CAKI-1 renal it was 6.29% (active); in the experiment with A498 renal, 20.2%; in the experiment on CCRF-CEM leukemia it was 71.2%. Besides, the growth with MOLT-4 leukemia is 56.1%.
With `O=C(c1c(F)ccc(NS(=O)(=O)N2CC[C@@H](F)C2)c1F)c1c[nH]c2ncc(-c3cnc(C4CC4)nc3)cc12`, the growth is 44.1% in the experiment with HCT-15 colon; 3.81% (active) in the experiment with HT29 colon; 37.7% in the experiment with SNB-75 CNS; 52.8% with SNB-19 CNS; 42.4% in the experiment on U251 CNS; 46.5% in the experiment with PC-3 prostate. Also, the growth in the experiment on SK-MEL-5 melanoma is 22%; in the experiment with UACC-62 melanoma it was -22.9% (active); with LOX IMVI melanoma, 15.9%; in the experiment on SK-MEL-28 melanoma it was -5.44% (active); with EKVX NSCLC, 58.5%; in the experiment on SN12C renal it was 48%. In addition, the growth in the experiment with UO-31 renal was 25.9%; with TK-10 renal it was 41.7%; with ACHN renal, 34.5%; in the experiment with CAKI-1 renal, 16.7%; in the experiment with A498 renal it was 62.7%; with CCRF-CEM leukemia, 47.6%. The growth in the experiment with MOLT-4 leukemia is 16.3%.
Regarding `C[C@@H](Oc1cc(-n2cnc3ccc(CN4CCN(C)CC4)cc32)sc1C(N)=O)c1ccccc1C(F)(F)F`, the growth is 6.53% (active) in the experiment with HCT-15 colon; 4.62% (active) in the experiment on HT29 colon; -5.55% (active) in the experiment on SNB-75 CNS; 26.1% in the experiment on SNB-19 CNS; 29.1% in the experiment with U251 CNS; 32.9% in the experiment with PC-3 prostate. Moreover, the growth in the experiment on SK-MEL-5 melanoma was 4.6% (active); with UACC-62 melanoma it was 51.1%; in the experiment on LOX IMVI melanoma, 4.53% (active); with SK-MEL-28 melanoma, 38%; in the experiment with EKVX NSCLC, 38.9%; in the experiment with SN12C renal, 15.6%. Also, the growth is 16.6% in the experiment with UO-31 renal; 52.2% in the experiment on TK-10 renal; 31.1% in the experiment with ACHN renal; 28.3% in the experiment on CAKI-1 renal; -23% (active) in the experiment on A498 renal; 6.03% (active) in the experiment on CCRF-CEM leukemia. Also, the growth in the experiment with MOLT-4 leukemia was -7.58% (active).
Consider `COc1cc(NC2CCC(=O)N2c2ccc(Cl)cc2Cl)cc(OC)c1OC` (configuration not stated), for which the growth in the experiment on HCT-15 colon is 108%; with HT29 colon, 107%; in the experiment with SNB-75 CNS, 86.5%; with SNB-19 CNS it was 101%; in the experiment on U251 CNS, 97.7%; in the experiment with PC-3 prostate, 95.9%. In addition, the growth in the experiment with SK-MEL-5 melanoma is 103%; with UACC-62 melanoma it was 104%; in the experiment with LOX IMVI melanoma it was 96.6%; in the experiment with SK-MEL-28 melanoma, 104%; in the experiment with EKVX NSCLC, 100%; with SN12C renal it was 109%. In addition, the growth in the experiment with UO-31 renal is 94.5%; with TK-10 renal, 104%; in the experiment on ACHN renal, 110%; in the experiment with CAKI-1 renal, 95.7%; in the experiment on A498 renal, 89.2%; in the experiment on CCRF-CEM leukemia it was 90.5%. In the experiment with MOLT-4 leukemia, the growth was 96.2%.

Values taken from PubChem BioAssay (NCI).
